# Source: PubChem BioAssay
# Active and inactive are the calls of the source.
# Assays:
# [1] = E. coli DRC41 culture turbidity changes, primary screen, E. coli filamentation inducer project, strain DRC41, OD650, 48 h (AID 1152);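 further: E. coli MC1000 strain DRC41 lacking acrAB efflux pump and sulA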; conditions: E. coli DRC41 (acrAB sulA), higher = more signal, called active from +8 up or from −8 down
# [2] = small-molecule binders of probe aLefty1, primary screen, biochemical, small-molecule microarray, 635/667 nm fluorescence (AID 1153); conditions: higher = more signal;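 further: score merges spot fluorescence with signal-to-noise ratio from the scanned slide images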
# [3] = PSAC antagonists in infected red cells, primary screen, cell-based, P. falciparum Indochina, OD700, 1 h (AID 1154); conditions: P. falciparum Indochina infected RBC osmotic lysis, higher = more signal, called active from +8 up or from −8 down
# [4] = PSAC antagonists in infected red cells, primary screen, cell-based, P. falciparum Indochina, OD700, 2 h (AID 1155);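 further: lysis reports solute entry through the parasite surface anion channel PSAC; channel blockers reduce lysis of infected cells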; conditions: P. falciparum Indochina infected erythrocytes, osmotic lysis OD700; higher = more signal, called active from +8 up or from −8 down
# [5] = osmotic lysis modulators in infected erythrocytes, primary screen, PSAC antagonist project, cell-based, P. falciparum Indochina, OD700, 3 h (AID 1156); conditions: higher = more signal, called active from +8 up or from −8 down
# [6] = PSAC antagonists in infected red cells, primary screen, cell-based, P. falciparum Indochina, OD700, 18 h (AID 1157); conditions: P. falciparum Indochina infected erythrocytes, osmotic lysis OD700, 18 h; higher = more signal, called active from +8 up or from −8 down
# [7] = modulators of S6 phosphorylation in cells, primary screen, cell-based, A549, cytoblot, luminescence, serum-stimulated (AID 1158); conditions: A549 phospho-S6 cytoblot, 5 h, higher = more signal;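 further: serum-stimulated A549 lung adenocarcinoma cells; signal is phosphorylated S6 detected by cytoblot immunostaining with HRP secondary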
# [8] = molecular target: NADPH oxidase 2 (Homo sapiens) (UniProt P04839); assay: NOX2-dependent H2O2 signal modulators, primary screen, NOX inhibitor project, cell-based, HEK293-NOX2, PMA-stimulated, Amplex Red fluorescence (AID 1159); conditions: 45 min, higher = more signal, called active from +8 up or from −8 down; further: test concentration not given here
# [9] = molecular target: NADPH oxidase 4 (Homo sapiens) (UniProt Q9NPH5); assay: NOX4-dependent H2O2 signal modulators, primary screen, NOX inhibitor project, cell-based, HEK293-NOX4, tetracycline-induced, Amplex Red fluorescence (AID 1160); conditions: 45 min, higher = more signal, called active from +8 up or from −8 down
# [10] = molecular target: NADPH oxidase 5 (Homo sapiens) (UniProt Q96PH1); assay: NOX5-dependent H2O2 signal modulators, primary screen, NOX inhibitor project, cell-based, HEK293-NOX5, Amplex Red fluorescence (AID 1161); conditions: HEK293-NOX5, ionomycin, 45 min, higher = more signal
# [11] = A549 cell viability effects, profiling panel, calcein-AM fluorescence, 48 h, basal (AID 1162); conditions: higher = more signal; further: test concentration not given here
# [12] = adipocyte viability effects, profiling panel, cell-based, 3T3-L1 adipocytes, calcein-AM fluorescence, 48 h, basal (AID 1163); conditions: 3T3-L1 adipocytes viability, higher = more signal; further: test concentration not given here
# [13] = HepG2 cell viability effects, profiling panel, calcein-AM fluorescence, 48 h, basal (AID 1164); conditions: higher = more signal; further: test concentration not given here
# [14] = MM1S cell viability effects, profiling panel, calcein-AM fluorescence, 48 h, basal (AID 1165); conditions: higher = more signal;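 further: viability of MM1S multiple myeloma cells under basal unstimulated conditions; test concentration not given here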
# [15] = basal RPMI8226 viability, no added stimulus, profiling panel, cell-based, calcein-AM fluorescence, 48 h, PK04 Diversity Set (AID 1166); conditions: RPMI8226 myeloma viability, higher = more signal;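 further: cells grown under basal conditions without added stimulus; test concentration not given here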
# [16] = basal HepG2 mitochondrial membrane potential changes, profiling panel, cell-based, JC-1 fluorescence, 24 h, 100 nL compound (AID 1167); conditions: higher = more signal; further: test concentration not given here
# [17] = basal 3T3-L1 adipocyte mitochondrial potential changes, profiling panel, cell-based, JC-1 fluorescence, 3T3-L1 adipocytes, 24 h, 100 nL compound (AID 1168); conditions: JC-1 mitochondrial fluorescence, higher = more signal, called active from +8 up or from −8 down; further: test concentration not given here
# [18] = basal RPMI8226 mitochondrial membrane potential changes, profiling panel, cell-based, JC-1 fluorescence, 24 h, 100 nL compound (AID 1169); conditions: RPMI8226 myeloma, JC-1 mitochondrial potential fluorescence, higher = more signal; further: test concentration not given here
# [19] = basal MM1S mitochondrial membrane potential changes, profiling panel, cell-based, JC-1 fluorescence, 24 h, 100 nL compound (AID 1170); conditions: higher = more signal; further: test concentration not given here
# [20] = A549 lung cancer cell viability effects, profiling panel, resazurin fluorescence, 24 h, PK04 Diversity Set (AID 1171); conditions: higher = more signal, called active from +8 up or from −8 down; further: test concentration not given here
# Sequence of NADPH oxidase 2 (Homo sapiens) (P04839 whole entry, looked up): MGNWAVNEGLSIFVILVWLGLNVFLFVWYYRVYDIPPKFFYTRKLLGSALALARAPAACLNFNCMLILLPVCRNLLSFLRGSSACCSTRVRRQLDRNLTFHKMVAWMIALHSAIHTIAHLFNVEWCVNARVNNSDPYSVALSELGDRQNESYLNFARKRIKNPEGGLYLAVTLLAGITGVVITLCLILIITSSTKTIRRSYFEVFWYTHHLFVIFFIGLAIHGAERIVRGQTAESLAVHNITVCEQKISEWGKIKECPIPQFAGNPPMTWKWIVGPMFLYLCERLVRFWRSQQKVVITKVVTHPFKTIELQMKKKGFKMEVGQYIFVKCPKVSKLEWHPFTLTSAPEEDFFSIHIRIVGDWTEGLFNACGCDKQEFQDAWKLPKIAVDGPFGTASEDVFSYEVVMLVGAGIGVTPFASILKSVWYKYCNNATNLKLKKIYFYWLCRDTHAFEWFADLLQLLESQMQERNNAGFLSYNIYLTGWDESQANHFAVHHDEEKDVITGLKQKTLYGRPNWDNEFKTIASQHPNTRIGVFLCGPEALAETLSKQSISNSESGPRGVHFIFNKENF
# Sequence of NADPH oxidase 5 (Homo sapiens) (Q96PH1 whole entry, looked up): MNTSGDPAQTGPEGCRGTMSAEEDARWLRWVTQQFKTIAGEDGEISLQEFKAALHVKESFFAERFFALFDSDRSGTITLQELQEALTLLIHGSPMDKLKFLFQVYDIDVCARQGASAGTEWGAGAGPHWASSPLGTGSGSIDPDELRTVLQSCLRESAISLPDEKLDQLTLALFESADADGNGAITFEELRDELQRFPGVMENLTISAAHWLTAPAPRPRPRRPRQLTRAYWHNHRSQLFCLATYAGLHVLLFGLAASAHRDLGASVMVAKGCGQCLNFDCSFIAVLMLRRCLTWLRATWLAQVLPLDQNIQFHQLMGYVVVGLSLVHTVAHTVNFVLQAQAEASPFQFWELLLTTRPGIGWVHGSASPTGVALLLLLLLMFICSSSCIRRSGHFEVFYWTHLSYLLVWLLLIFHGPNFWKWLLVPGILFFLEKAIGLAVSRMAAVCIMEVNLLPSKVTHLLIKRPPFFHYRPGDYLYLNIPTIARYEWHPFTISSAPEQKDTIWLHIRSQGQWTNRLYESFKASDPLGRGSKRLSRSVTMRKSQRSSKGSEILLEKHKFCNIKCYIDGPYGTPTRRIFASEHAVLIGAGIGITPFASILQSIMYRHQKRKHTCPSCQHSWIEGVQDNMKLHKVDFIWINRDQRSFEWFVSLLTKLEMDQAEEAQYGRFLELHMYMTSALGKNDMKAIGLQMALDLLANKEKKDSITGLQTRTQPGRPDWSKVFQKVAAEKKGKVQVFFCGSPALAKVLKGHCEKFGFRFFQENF
# Sequence of NADPH oxidase 4 (Homo sapiens) (Q9NPH5 whole entry, looked up): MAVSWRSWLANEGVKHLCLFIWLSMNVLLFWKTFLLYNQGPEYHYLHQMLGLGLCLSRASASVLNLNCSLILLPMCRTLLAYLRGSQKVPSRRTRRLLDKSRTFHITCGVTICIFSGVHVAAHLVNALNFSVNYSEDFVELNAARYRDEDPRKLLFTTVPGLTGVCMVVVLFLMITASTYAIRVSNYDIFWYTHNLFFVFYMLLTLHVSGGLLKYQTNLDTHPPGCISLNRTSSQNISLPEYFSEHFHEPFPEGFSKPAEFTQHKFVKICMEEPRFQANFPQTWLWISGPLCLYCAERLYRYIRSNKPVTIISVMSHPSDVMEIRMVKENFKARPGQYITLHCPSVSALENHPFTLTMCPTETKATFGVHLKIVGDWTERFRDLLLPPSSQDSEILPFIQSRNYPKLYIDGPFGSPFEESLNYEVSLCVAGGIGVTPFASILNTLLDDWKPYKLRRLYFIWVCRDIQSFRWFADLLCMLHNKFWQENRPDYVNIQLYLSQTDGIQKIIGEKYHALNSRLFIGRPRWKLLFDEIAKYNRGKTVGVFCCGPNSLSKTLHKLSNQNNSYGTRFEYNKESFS
Compound,z-score [1],composite z-score [2],z-score [3],z-score [4],z-score [5],z-score [6],z-score [7],z-score [8],z-score [9],z-score [10],z-score [11],z-score [12],z-score [13],z-score [14],z-score [15],z-score [16],z-score [17],z-score [18],z-score [19],z-score [20]
COc1ccc([Si](C)(C)[C@@H]2[C@@H](CC(=O)N(CCO)Cc3ccccc3)O[C@]3(C(=O)N(Cc4ccc(N5CCC5=O)cc4)c4ccccc43)[C@H]2C)cc1,1.12 (inactive),-0.399,6.38 (inactive),0.924 (inactive),-0.709 (inactive),-1.27 (inactive),0.838,1.53 (inactive),1.41 (inactive),3.52,-0.361,2.28,-1.34,-1.28,-3.15,0.768,1.95 (inactive),-0.944,-0.83,-1.37 (inactive)
CCC[C@@H]1[C@@H](Sc2ccccc2)[C@@H](C(=O)O)[C@H](c2ccc(C)cc2)N1S(=O)(=O)c1ccc(C)cc1,0.086 (inactive),0.0531,1.44 (inactive),0.495 (inactive),-0.892 (inactive),1 (inactive),-0.0334,1.82 (inactive),0.872 (inactive),1.27,-0.861,-0.571,0.699,0.116,-2.59,-0.772,1.41 (inactive),-0.134,-1.64,-0.856 (inactive)
C=C(COC)C(=O)CC[C@@H](OC(C)=O)c1ccc(OCCO)cc1,-0.297 (inactive),-0.007,2.52 (inactive),0.27 (inactive),0.133 (inactive),0.0871 (inactive),0.239,-0.352 (inactive),-0.885 (inactive),-0.112,0.453,0.327,-0.446,-3.18,-0.311,-1.28,-0.979 (inactive),-0.652,-0.655,-0.412 (inactive)
C=C(CCCC)C(=O)CC[C@H](OC(=O)c1cccnc1)c1ccc(CO)o1,-0.348 (inactive),0.3,2.21 (inactive),0.101 (inactive),0.217 (inactive),0.038 (inactive),-0.253,1.25 (inactive),0.532 (inactive),-0.454,-0.489,-0.175,0.0768,0.187,-0.0395,-1.48,-0.572 (inactive),-0.577,-0.283,-0.0291 (inactive)
CCN(CC)c1ccc(N2CC=CC34O[C@@H]5C=CCOC(=O)[C@@H]5[C@H]3C(=O)N(CCO)[C@@H]4C2=O)cc1 (stereo not given in full),1.51 (inactive),0.0434,0.116 (inactive),0.0907 (inactive),0.714 (inactive),-0.0665 (inactive),-0.221,-0.0361 (inactive),0.364 (inactive),0.613,1.22,0.273,0.662,-0.783,0.38,0.396,0.537 (inactive),-0.0585,0.0601,0.588 (inactive)
COCC1=C([C@H](O)CCc2ccccc2)[C@H](CO)n2c(=O)n(-c3ccccc3)c(=O)n2C1,3.47 (inactive),-0.409,2.67 (inactive),-0.913 (inactive),-0.618 (inactive),-1.61 (inactive),1.72,-0.638 (inactive),-2.05 (inactive),-0.659,0.119,0.102,0.925,0.572,-0.221,-0.835,-0.596 (inactive),-0.309,-1.37,-0.619 (inactive)
COC(=O)c1c(CC[C@@H](CO)NC(=O)N[C@@H](Cc2ccccc2)Cn2cc(-c3cncn3C)nn2)oc(C(C)=O)c1C(=O)OC,0.922 (inactive),-0.147,1.49 (inactive),-0.182 (inactive),1.29 (inactive),-0.277 (inactive),1.22,-5.64 (inactive),-2.01 (inactive),-3.3,-0.184,1.15,-0.382,0.732,-1.81,-0.321,0.724 (inactive),-0.442,-0.322,-0.208 (inactive)
O=C1C2C=CC(C(O)c3ccc([N+](=O)[O-])cc3)N(Nc3ccccc3)C2C(=O)N1c1ccccc1 (stereo not given),-1.21 (inactive),0.124,3.99 (inactive),2.55 (inactive),2.09 (inactive),1.9 (inactive),-1.32,-2.02 (inactive),-4.69 (inactive),-2.53,-0.121,-1.38,0.761,0.323,-0.423,-2.59,-0.886 (inactive),-1.01,-1.55,-0.0448 (inactive)
CN(C)CCCC[C@@H]1NC(=O)[C@H]2C[C@@H](C(=O)O)[C@@H](c3cccc(OCCO)c3)N2C1=O,0.0804 (inactive),0.393,7.58 (inactive),0.945 (inactive),-5.21 (inactive),0.424 (inactive),0.479,-2.73 (inactive),-3.04 (inactive),-1.4,-0.17,0.174,0.41,-3.21,0.584,0.773,-0.829 (inactive),-0.786,-0.713,0.618 (inactive)
COC(=O)[C@@]1(Cc2ccccc2)[C@H]2c3cc(C(=O)N4CCCC4)n(Cc4ccc(C(F)(F)F)nc4)c3C[C@H]2CN1C(=O)c1ccccc1,-1.31 (inactive),0.689,2.24 (inactive),0.145 (inactive),1.45 (inactive),0.444 (inactive),-0.467,0.262 (inactive),0.396 (inactive),-3.03,-0.567,1.88,-0.499,-0.331,-1.59,1.5,-0.657 (inactive),-0.561,-0.796,0.263 (inactive)
C=CCC(OC(C)=O)[C@@H]1[C@@H](N(Cc2cccc3ccccc23)C(=O)c2cccc3ccccc23)c2cc(OCCCO)ccc2N1C(=O)Cc1ccc2ccccc2c1 (stereo not given in full),-0.341 (inactive),0.211,0.704 (inactive),0.0473 (inactive),1.02 (inactive),0.334 (inactive),0.326,-1.93 (inactive),-0.859 (inactive),-2.79,-0.612,-0.151,-0.663,0.0031,-1.9,2.09,-0.0423 (inactive),0.00587,-0.00493,-0.0737 (inactive)
CO[C@H]1O[C@H](CO)[C@@H](OC(=O)Nc2ccccc2)[C@@H]2OC(=O)[C@H](Cc3ccccc3)C/C=C/C[C@@H](Cc3ccccc3)C(=O)O[C@@H]12,0.863 (inactive),0.302,10.1 (active),0.342 (inactive),-1.91 (inactive),-0.681 (inactive),1.31,-3.35 (inactive),-0.599 (inactive),-1.57,-0.152,0.385,0.358,-1.22,-2.46,-0.928,0.799 (inactive),-0.865,-1.45,-2.94 (inactive)
COC(=O)[C@]1(CO)N=C(c2ccc(OCCCO)cc2)O[C@@H]1c1ccccc1CN=[N+]=[N-],0.699 (inactive),-0.0626,7.47 (inactive),0.731 (inactive),1.34 (inactive),0.497 (inactive),-0.405,-0.259 (inactive),-0.0289 (inactive),0.234,0.0394,0.131,0.422,0.28,0.0032,-0.253,0.039 (inactive),0.00663,0.0223,-0.49 (inactive)
C#CCN(C/C=C/c1ccccc1)[C@H](CO[Si](C)(C)C(C)(C)C)c1ccccc1,-0.78 (inactive),-0.346,0.829 (inactive),0.984 (inactive),1.05 (inactive),-0.161 (inactive),-0.0623,1.64 (inactive),0.447 (inactive),-0.419,-0.909,-0.0156,-0.676,-0.848,-2.58,-2.55,0.155 (inactive),-0.352,0.653,0.403 (inactive)
C=CCC(OC(C)=O)[C@@H]1[C@@H](N(Cc2cc3ccccc3o2)C(=O)c2cccc3ccccc23)c2cc(OCCCO)ccc2N1C(=O)c1ccc2ccccc2c1 (stereo not given in full),-0.546 (inactive),0.0931,0.92 (inactive),0.0881 (inactive),0.547 (inactive),0.286 (inactive),0.552,-0.764 (inactive),-0.797 (inactive),-2.19,0.668,0.935,0.0108,0.364,-1.98,1.93,-1.18 (inactive),-0.276,-0.42,-1.55 (inactive)
N[C@@H](Cc1ccccc1)Cn1cc(C2(O)CCCCC2)nn1,-1.05 (inactive),0.099,0.225 (inactive),-0.304 (inactive),0.005 (inactive),0.137 (inactive),-0.225,0.0811 (inactive),1.51 (inactive),1.19,-0.359,-0.169,0.0224,-0.991,-0.775,-0.739,-0.375 (inactive),-0.622,-0.313,-0.279 (inactive)
COCCOC(=O)N1C(=O)[C@@]2(c3cc(C#CC4(O)CCCCCC4)ccc31)[C@H](c1ccc(OCCO)cc1)N1[C@H](c3ccccc3)[C@H](c3ccccc3)OC(=O)[C@H]1[C@@H]2C(N)=O,-0.137 (inactive),0.223,4.19 (inactive),1.89 (inactive),0.295 (inactive),0.999 (inactive),-0.485,1.82 (inactive),0.847 (inactive),-0.305,-0.29,0.902,-1.52,-3.04,-3.86,-2.03,-0.408 (inactive),-0.814,-1.21,-0.933 (inactive)
CCOC(=O)C1=CC[C@@H](c2ccccc2)N(S(=O)(=O)c2ccc(C)cc2)[C@H]1C#N,-0.355 (inactive),-0.081,2.97 (inactive),1.91 (inactive),-0.157 (inactive),0.999 (inactive),-0.769,0.426 (inactive),0.122 (inactive),-0.116,-0.97,-0.84,-0.139,-3.21,-2.32,-0.858,-1.04 (inactive),-0.441,-2.33,0.172 (inactive)
